# Results taken from PubChem BioAssay (Tox21).
# Records with an inconclusive call do not appear. Values without a mark were called inactive. Active and inactive are the calls of the source. Calls follow the shape of the dose curve; as a rule, active = well fitted cell-killing curve with a large enough effect in the repeat runs; inconclusive = weak or mixed curves, or effect the other way; inactive = flat fitted curve, though single readings scatter.
# Test: cAMP Responsive Elements (CRE) small molecule antagonists, cell-based qHTS assay: qHTS cell viability counter screen (AID 2060913); also: nearly all actives have a fitted effect of over 40% in size
# Details: CRE-bla HEK293T viability, CellTiter-Glo luminescence, 5 h; series mostly up to 92.4 µM; viability change, negative = cytotoxic: at the top concentration
# Method in brief: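 Steps: cells plated and held 18 hrs at 37 C/5% CO2; compounds and NKH477 (0.25 uM final) added; 3 hrs incubation; reporter substrate read; CellTiter-Glo added to measure cytotoxicity by luminescence.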
# % is scaled to controls: 0 for no effect and ±100 for the full control effect.
Structure (SMILES),"viability change, negative = cytotoxic",Potency
C#CCN[C@@H]1CCc2ccccc21,3.71% [at 42.5 µM],–
CCCCCCCC(=O)OCCCCCC,-0.487%,–
CCCOCCO,–,inactive
CC/C=C\CCOC(C)=O,-0.105%,–
CCN(CC)c1cccc(C)c1,-2.18%,–
Fc1ccc(C(c2ccc(F)cc2)N2CCNCC2)cc1,-0.979% [at 42.5 µM],–
CC(=O)C(C)C,–,inactive
OCCOCCN1CCN(C(c2ccccc2)c2ccc(Cl)cc2)CC1 (stereo not given),–,inactive
O=C(O)Cc1ccc(Cl)cc1Cl,-0.818%,–
C1=Cc2ccccc2C1,-0.508%,–
CCCCCCCCCCCCCCC1CO1 (stereo not given),2.45%,–
COC(=O)CS,6.32%,–
CCC/C=C/CO,1.53%,–
CO[Si](CCCNCCNCCN)(OC)OC,-0.241%,–
COc1ccc(-c2coc3cc(O)cc(O)c3c2=O)cc1,–,inactive
Cc1ccc(=O)n(-c2ccccc2)c1,10.1% [at 42.5 µM],–
CCCCCCCCCCCCCCCC(=O)OC,14.8% [at 18.9 µM],–
CC(CCO)CCCC(C)(C)O (stereo not given),-3.06%,–
CCCCOC(=O)c1ccccc1C(=O)OCC(CC)CCCC (stereo not given),0.274%,–
Cc1cc(C(=C2C=CC(=Nc3ccc(S(=O)(=O)O)cc3S(=O)(=O)O)C=C2)c2ccc(Nc3ccc(S(=O)(=O)O)cc3)cc2)ccc1N,-2.08% [at 42.5 µM],–

Structure (SMILES),"viability change, negative = cytotoxic",Potency
CC(=O)OC/C=C(C)/C=C/C=C(C)/C=C/C1=C(C)CCCC1(C)C,–,inactive
Cc1cccc(Nc2cc(Cl)nc(SCC(=O)O)n2)c1C,–,inactive
Brc1cc(Br)cc(Br)c1,1.53%,–
C=Cc1ccc(C(C)(C)C)cc1,2.04%,–
O=C(CCC1CCN(Cc2ccccc2)CC1)c1ccc2c(c1)NCCCC2,-8.1% [at 42.5 µM],–
CC(=O)c1ccccn1,–,inactive
Cc1cc(C)c(S(=O)(=O)O)cc1N=Nc1cc(S(=O)(=O)O)c2ccccc2c1O,9.62%,–
CCC(=O)/C=C/c1ccc(OC)cc1,11.8%,–
O=C1OC(=O)c2c(Cl)c(Cl)c(Cl)c(Cl)c21,–,inactive
CC[C@H](C)C(=O)O[C@H]1C[C@H](O)C=C2C=C[C@H](C)[C@H](CC[C@@H](O)C[C@@H](O)CC(=O)O)[C@H]21,0.0845%,–
CC(=O)OCCc1ccccc1,3.65%,–
Cc1ccc(O)c([C@H](CCN(C(C)C)C(C)C)c2ccccc2)c1,-14.1% [at 42.5 µM],–
CN(C)Cc1ccccc1,9.91%,–
ClCCCl,-8.11%,–
CN(C)[C@@H]1C(=O)C(C(N)=O)=C(O)[C@@]2(O)C(=O)C3=C(O)c4c(O)cccc4C[C@H]3C[C@@H]12,-0.414% [at 42.5 µM],–
CCN(CC)C(=O)Nc1ccc(OCC(O)CNC(C)(C)C)c(C(C)=O)c1 (stereo not given),8.77% [at 42.5 µM],–
CCOC(=O)/C=C/C(=O)OCC,6.21%,–
COC(OC)OC,1.2%,–
CC(=O)[C@H]1CC[C@H]2[C@@H]3C=CC4=CC(=O)CC[C@@]4(C)[C@@H]3CC[C@]12C,-12.2% [at 42.5 µM],–
C[C@@H]1C[C@H]2[C@@H]3CCC4=CC(=O)C=C[C@]4(C)[C@@]3(F)[C@@H](O)C[C@]2(C)[C@H]1C(=O)CO,-5.67% [at 42.5 µM],–

# Test: cAMP Responsive Elements (CRE) small molecule agonists, cell-based qHTS assay: qHTS cell viability counter screen (AID 2060914); also: potency is read from the fitted curve at half-maximal effect;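 also: viability read after 3 h of compound exposure; nearly all actives have a fitted effect of over 50% in size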
# Details: CRE-bla HEK293T viability, CellTiter-Glo luminescence, 5 h; series mostly up to 92.4 µM; activity change, negative = cytotoxicity: at the top concentration
# Method in brief: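 HEK 293T CRE-bla; DMEM + 10% dialyzed FBS, 25 mM HEPES; 18 h pre-incubation; compound 3 h, 37 °C/5% CO2; CellTiter-Glo added after reporter read; luminescence after 30 min RT.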
Structure (SMILES),"activity change, negative = cytotoxicity",Potency
C#CCN[C@@H]1CCc2ccccc21,10.2% [at 42.5 µM],–
CCCCCCCC(=O)OCCCCCC,-2.26%,–
CCCOCCO,–,inactive
CC/C=C\CCOC(C)=O,-1.22%,–
CCN(CC)c1cccc(C)c1,0.824%,–
Fc1ccc(C(c2ccc(F)cc2)N2CCNCC2)cc1,-10.6% [at 42.5 µM],–
CC(=O)C(C)C,–,inactive
OCCOCCN1CCN(C(c2ccccc2)c2ccc(Cl)cc2)CC1 (stereo not given),–,inactive
O=C(O)Cc1ccc(Cl)cc1Cl,-1.53%,–
C1=Cc2ccccc2C1,-1.49%,–
CCCCCCCCCCCCCCC1CO1 (stereo not given),2.67%,–
COC(=O)CS,-7.61%,–
CCC/C=C/CO,2.29%,–
CO[Si](CCCNCCNCCN)(OC)OC,22.2%,–
COc1ccc(-c2coc3cc(O)cc(O)c3c2=O)cc1,–,inactive
Cc1ccc(=O)n(-c2ccccc2)c1,1.05% [at 42.5 µM],–
CCCCCCCCCCCCCCCC(=O)OC,-20.6% [at 18.9 µM],–
CC(CCO)CCCC(C)(C)O (stereo not given),-4.99%,–
CCCCOC(=O)c1ccccc1C(=O)OCC(CC)CCCC (stereo not given),-12.2%,–
Cc1cc(C(=C2C=CC(=Nc3ccc(S(=O)(=O)O)cc3S(=O)(=O)O)C=C2)c2ccc(Nc3ccc(S(=O)(=O)O)cc3)cc2)ccc1N,0.532% [at 42.5 µM],–

Structure (SMILES),"activity change, negative = cytotoxicity",Potency
CC(=O)OC/C=C(C)/C=C/C=C(C)/C=C/C1=C(C)CCCC1(C)C,–,inactive
Cc1cccc(Nc2cc(Cl)nc(SCC(=O)O)n2)c1C,–,inactive
Brc1cc(Br)cc(Br)c1,1.69%,–
C=Cc1ccc(C(C)(C)C)cc1,0.745%,–
O=C(CCC1CCN(Cc2ccccc2)CC1)c1ccc2c(c1)NCCCC2,-10.9% [at 42.5 µM],–
CC(=O)c1ccccn1,–,inactive
Cc1cc(C)c(S(=O)(=O)O)cc1N=Nc1cc(S(=O)(=O)O)c2ccccc2c1O,-1.5%,–
CCC(=O)/C=C/c1ccc(OC)cc1,20.5%,–
O=C1OC(=O)c2c(Cl)c(Cl)c(Cl)c(Cl)c21,–,inactive
CC[C@H](C)C(=O)O[C@H]1C[C@H](O)C=C2C=C[C@H](C)[C@H](CC[C@@H](O)C[C@@H](O)CC(=O)O)[C@H]21,–,5.45 µM (active)
CC(=O)OCCc1ccccc1,19.2%,–
Cc1ccc(O)c([C@H](CCN(C(C)C)C(C)C)c2ccccc2)c1,0.548% [at 42.5 µM],–
CN(C)Cc1ccccc1,-8.77%,–
ClCCCl,-3.77%,–
CN(C)[C@@H]1C(=O)C(C(N)=O)=C(O)[C@@]2(O)C(=O)C3=C(O)c4c(O)cccc4C[C@H]3C[C@@H]12,9.34% [at 42.5 µM],–
CCN(CC)C(=O)Nc1ccc(OCC(O)CNC(C)(C)C)c(C(C)=O)c1 (stereo not given),2.25% [at 42.5 µM],–
CCOC(=O)/C=C/C(=O)OCC,3.89%,–
COC(OC)OC,-4.13%,–
CC(=O)[C@H]1CC[C@H]2[C@@H]3C=CC4=CC(=O)CC[C@@]4(C)[C@@H]3CC[C@]12C,-5.21% [at 42.5 µM],–
C[C@@H]1C[C@H]2[C@@H]3CCC4=CC(=O)C=C[C@]4(C)[C@@]3(F)[C@@H](O)C[C@]2(C)[C@H]1C(=O)CO,5.7% [at 42.5 µM],–
